# High-throughput results: PubChem BioAssay, National Center for Advancing Translational Sciences (NCATS)
# KB-3-1 cytotox = kills parental KB-3-1 adenocarcinoma cells; KB-3-1 viability, CellTiter-Glo ATP luminescence, 72 h; Potency, µM (top dose mostly 46.1 µM), usual class: cytotoxic; actives 1.4% (n = 400,000); AID 1347075; also: nearly all actives have a fitted effect of over 60% in size
#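 Luminescent ATP read-out (CellTiter-Glo) measures survival of drug-naive KB-3-1 cells after 72 h compound exposure at 37 °C. Titration series was screened from lowest to highest concentration, with DMSO vehicle plates as background controls.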
# SW480 rerep = DNA re-replication induction in SW480 cells | SW480 DNA re-replication, Hoechst DNA content imaging, 48 h | Potency, µM (doses to about 46.1 µM), usual class: activators | actives 1.8% (n = 340,000) | AID 624297; also: nearly all actives have a fitted effect of over 55% in size
#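 Compounds, transferred as 23 nL by pin tool, were incubated with cells for 48 hr; DNA content per nucleus was then quantified by Hoechst staining and fluorescence plate imaging.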
# ELG1 DNA repair = blocks ELG1-dependent DNA repair in HEK293T cells; Potency, µM (titrated, usually from 46.1 µM), most hits filed as inhibitors; actives 2.3% (n = 330,000); HEK293T ELG1-luciferase reporter, luminescence, 16 h; DNA damage induced by 5-fluorouridine; also: nearly all actives have a fitted effect of over 55% in size
#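 In this reporter screen, reduction of luminescence relative to DMSO vehicle indicated activity. Compounds and 5-fluorouridine were added together to 2,000 cells per well, incubated for 16 hr at 37 °C, then developed with ONE-Glo.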
# MCF10A rereplic = inducers of DNA re-replication in MCF 10A breast cells; actives 2.9% (n = 350,000); Potency, µM (highest dose often 46.1 µM), most hits filed as activators; MCF 10A DNA re-replication, Hoechst nuclear intensity, 48 h; also: nearly all actives have a fitted effect of over 50% in size
# KB-V1 cytotox = KB-V1 MDR subline cytotoxicity | actives 3.4% (n = 400,000) | AID 1347076 | KB-V1 MDR cells viability, CellTiter-Glo, 72 h | Potency, µM (top dose mostly 46.1 µM), usual class: cytotoxic; also: nearly all actives have a fitted effect of over 60% in size
#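 Luminescent ATP read-out (CellTiter-Glo, 10 min) measures survival of drug-selected KB-V1 MDR cells after 72 h, 37 degrees C compound exposure. Medium: phenol-red-free DMEM, 10% FBS. Values from fitted concentration-response curves.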
# A number is an active result; – = inactive; ? = inconclusive; · = no result shown; ! = a repeat was not active. Hits are enriched below; roughly 8.2% of the tested compounds scored in any of these assays. Calls follow the shape of the dose curve; as a rule, active = well fitted curve in the direction sought with a large enough effect; inconclusive = small, poorly fitted or top-dose-only effect, or another doubt; inactive = no such curve, though single readings can be large; an effect the other way counts as inactive or inconclusive.
SMILES,KB-3-1 cytotox,SW480 rerep,ELG1 DNA repair,MCF10A rereplic,KB-V1 cytotox
O=C(COc1cccc(C(F)(F)F)c1)N1CCN(c2ccc(O)cc2)CC1,–,–,16µM,–,?
CCOc1ccccc1NC(=O)C1CCN(S(=O)(=O)c2cc(Br)cc3c2N(C(C)=O)CC3)CC1,–,·,·,·,–
N=c1c(C(=O)NCCc2ccccc2)cc2c(=O)n3ccccc3nc2n1Cc1ccco1,–,18µM,21µM,9.2µM,?
CC(NC(=O)CNC(=O)c1ccco1)c1ccccc1 (centres undefined),–,–,–,–,–
CCOC(=O)c1cnc(Nc2nc3ccccc3o2)nc1CSc1ncccn1,–,–,·,–,–
c1cncc(CNc2ncnc3ccc(-c4ccoc4)cc23)c1,–,–,?,–,–
Cc1cccc(-n2ncc3c(NCc4ccccn4)ncnc32)c1,–,–,?,–,–
COc1cc(C(=O)NCCCNc2nc3c(C)cc(C)cc3cc2C#N)cc(OC)c1OC,–,?,?,?,–
Cc1ccc(CNC(=O)c2nnn(Cc3ccc(F)cc3)c2N)cc1,–,·,·,·,–
CN1C(=O)CSC1=Nc1cccc(Cl)c1,–,–,–,–,–
O=C1Cc2c([nH]c3ccc(Br)cc23)-c2ccccc2N1,?,–,·,4.1µM,?
O=C1CC(/C=C/c2ccccc2)(C(=O)NC2CCCC2)N1c1ccc(S(=O)(=O)N2CCCC2)cc1 (centres undefined),–,–,–,?,2.9µM
O=C(CP(=O)(c1ccccc1)c1ccccc1)N/N=C/c1cc(Br)cc(Br)c1O,–,?,–,5.8µM,?
N=c1c(C(=O)NCc2ccc(F)cc2)cc2c(=O)n3ccccc3nc2n1Cc1cccnc1,–,?,?,5.8µM,?
Cc1ccc(-n2nc3ccc(N)cc3n2)cc1C,–,16µM,?,16µM,–
COc1ccccc1CNC(=O)c1[nH]c(C)c(C(C)=O)c1C,–,?,–,–,–
O=c1c(S(=O)(=O)c2ccc(Cl)cc2)cn(Cc2ccccc2)c2ccc(F)cc12,–,–,–,–,4.1µM
COc1cccc(/C=N/NC(=O)C(=O)N2CCCCCC2)c1O,–,?,?,–,–
O=C(CSc1ncnc2nc[nH]c12)N1CCN(c2ccc(Cl)cc2)CC1,18µM,–,18µM,–,?
CC1(C)Cc2c(cnn2-c2ccccc2)C(NC(=O)CCCN2CCCCC2=O)C1 (centres undefined),–,–,–,–,?
Cc1cc(C2=NNC(=Nc3ccccc3)SC2)c(C)n1C,–,–,?,–,–
COc1cc2c(=O)c(S(=O)(=O)c3ccccc3)cn(CC(=O)Nc3ccccc3C)c2cc1OC,–,·,·,·,?
CCOC(=O)c1c(NC(=O)C(=O)N/N=C(\C)c2ccc(OC)cc2)sc2c1CCCCC2,–,–,–,–,3.3µM
CCNC(=O)C1(C)CCN(C(=O)c2ccc3c(c2)OCO3)C1 (centres undefined),–,·,·,·,–
COCCCN1C(=O)C(CC(=O)NCc2ccco2)CC(C(=O)N(C(C)C)C(C)C)=C1C (centres undefined),–,·,·,·,–
SMILES,KB-3-1 cytotox,SW480 rerep,ELG1 DNA repair,MCF10A rereplic,KB-V1 cytotox
CN(C(=O)COC(=O)c1c2c(nc3ccccc13)/C(=C/c1cccc([N+](=O)[O-])c1)CCC2)C1CCS(=O)(=O)C1 (centres undefined),5.8µM,–,5.8µM,?,?
Cc1ccc(/C=C2/Sc3ccccc3N(CC(=O)NCC3CCCO3)C2=O)cc1 (centres undefined),?,–,–,?,–
Nc1nccc(-c2nn(-c3ccc(Cl)cc3)ccc2=O)n1,–,–,–,–,–
Cc1cc(C)cc(NC(=O)CSc2nc3c(c(=O)[nH]2)CN(Cc2ccc(F)cc2)CC3)c1,–,–,–,–,21µM!
Cc1ccc(N2CCN(S(=O)(=O)c3cccc4ccccc34)CC2)cc1Cl,–,·,·,·,–
CC1(C)CC[C@]2(C(=O)O[C@@H]3OC(CO)[C@@H](O)[C@H](O)[C@H]3O)CC[C@]3(C)C(=CCC4[C@@]5(C)CC[C@H](O[C@@H]6OC(C(=O)O)[C@@H](O)[C@H](O)[C@H]6O)C(C)(C)C5CC[C@]43C)[C@@H]2C1 (some centres undefined),–,–,?,18µM,–
O=[N+]([O-])c1ccc(Sc2ccccn2)nc1,–,–,–,–,?
